# According to ChEMBL document CHEMBL1961873, “Compounds: GSK PKIS; Assays: Nanosyn kinase panel” (2012):
# Experiments:
# [1] = target: T1, Ephrin type-B receptor 2 (Homo sapiens) (UniProt P29323); settings: at 1 µM
# T1 sequence (whole entry): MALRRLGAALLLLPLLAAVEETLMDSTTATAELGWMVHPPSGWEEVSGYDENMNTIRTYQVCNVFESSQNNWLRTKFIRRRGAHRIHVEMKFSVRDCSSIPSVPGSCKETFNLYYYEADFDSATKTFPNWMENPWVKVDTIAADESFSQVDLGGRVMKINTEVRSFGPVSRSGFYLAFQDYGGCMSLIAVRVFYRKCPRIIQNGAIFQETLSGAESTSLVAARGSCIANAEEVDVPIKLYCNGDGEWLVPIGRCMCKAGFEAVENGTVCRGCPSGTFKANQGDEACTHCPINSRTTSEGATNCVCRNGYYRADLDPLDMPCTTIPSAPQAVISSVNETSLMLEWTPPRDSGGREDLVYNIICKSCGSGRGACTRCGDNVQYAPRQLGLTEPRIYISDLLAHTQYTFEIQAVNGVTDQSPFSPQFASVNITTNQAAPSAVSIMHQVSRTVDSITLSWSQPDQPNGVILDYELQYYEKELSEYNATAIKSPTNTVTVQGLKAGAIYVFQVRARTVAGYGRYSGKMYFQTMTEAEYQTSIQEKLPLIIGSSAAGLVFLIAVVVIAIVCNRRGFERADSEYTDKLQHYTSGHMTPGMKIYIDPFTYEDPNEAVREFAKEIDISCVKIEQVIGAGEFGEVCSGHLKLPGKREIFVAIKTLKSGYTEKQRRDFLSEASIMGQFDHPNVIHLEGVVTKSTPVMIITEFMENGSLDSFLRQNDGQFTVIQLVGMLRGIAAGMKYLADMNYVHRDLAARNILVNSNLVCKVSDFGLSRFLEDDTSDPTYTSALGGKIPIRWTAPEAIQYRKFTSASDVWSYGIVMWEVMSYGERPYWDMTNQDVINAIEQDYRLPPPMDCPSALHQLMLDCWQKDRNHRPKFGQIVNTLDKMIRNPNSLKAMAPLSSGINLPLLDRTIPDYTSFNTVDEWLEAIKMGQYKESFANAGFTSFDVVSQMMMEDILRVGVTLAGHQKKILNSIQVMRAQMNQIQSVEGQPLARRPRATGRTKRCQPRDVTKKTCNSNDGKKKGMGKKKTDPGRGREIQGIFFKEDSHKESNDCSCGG
# [2] = target: T2, Ephrin type-B receptor 3 (Homo sapiens) (UniProt P54753); settings: at 0.1 µM
# T2 sequence (whole entry): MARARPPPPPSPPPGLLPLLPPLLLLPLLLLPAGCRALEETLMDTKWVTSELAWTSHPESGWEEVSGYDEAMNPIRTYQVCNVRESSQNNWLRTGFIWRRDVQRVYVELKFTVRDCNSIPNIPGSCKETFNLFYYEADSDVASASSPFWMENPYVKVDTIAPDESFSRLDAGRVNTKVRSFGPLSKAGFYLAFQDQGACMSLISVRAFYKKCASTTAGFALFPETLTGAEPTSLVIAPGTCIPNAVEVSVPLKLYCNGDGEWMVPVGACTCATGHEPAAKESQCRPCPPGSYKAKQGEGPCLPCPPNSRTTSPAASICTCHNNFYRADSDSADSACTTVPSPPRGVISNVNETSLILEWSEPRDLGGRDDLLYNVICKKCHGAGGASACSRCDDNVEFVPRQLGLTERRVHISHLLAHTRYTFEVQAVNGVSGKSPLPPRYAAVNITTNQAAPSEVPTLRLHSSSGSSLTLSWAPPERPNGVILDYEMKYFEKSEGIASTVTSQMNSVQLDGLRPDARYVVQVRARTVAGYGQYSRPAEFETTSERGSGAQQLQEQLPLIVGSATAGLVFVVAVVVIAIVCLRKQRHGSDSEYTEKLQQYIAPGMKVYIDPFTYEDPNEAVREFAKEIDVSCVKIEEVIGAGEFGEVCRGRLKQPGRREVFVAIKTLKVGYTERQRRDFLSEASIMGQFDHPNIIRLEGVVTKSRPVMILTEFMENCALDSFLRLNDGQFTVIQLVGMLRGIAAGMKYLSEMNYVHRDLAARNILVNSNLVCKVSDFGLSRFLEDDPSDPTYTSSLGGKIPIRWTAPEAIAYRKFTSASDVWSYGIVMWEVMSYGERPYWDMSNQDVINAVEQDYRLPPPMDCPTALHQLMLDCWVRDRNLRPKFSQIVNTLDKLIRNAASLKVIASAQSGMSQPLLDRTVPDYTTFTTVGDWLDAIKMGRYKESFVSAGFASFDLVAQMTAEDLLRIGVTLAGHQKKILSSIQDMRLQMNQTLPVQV
# [3] = target: T2, Ephrin type-B receptor 3 (Homo sapiens); settings: at 1 µM
# [4] = target: T3, Ephrin type-B receptor 4 (Homo sapiens) (UniProt P54760); settings: at 0.1 µM
# T3 sequence (whole entry): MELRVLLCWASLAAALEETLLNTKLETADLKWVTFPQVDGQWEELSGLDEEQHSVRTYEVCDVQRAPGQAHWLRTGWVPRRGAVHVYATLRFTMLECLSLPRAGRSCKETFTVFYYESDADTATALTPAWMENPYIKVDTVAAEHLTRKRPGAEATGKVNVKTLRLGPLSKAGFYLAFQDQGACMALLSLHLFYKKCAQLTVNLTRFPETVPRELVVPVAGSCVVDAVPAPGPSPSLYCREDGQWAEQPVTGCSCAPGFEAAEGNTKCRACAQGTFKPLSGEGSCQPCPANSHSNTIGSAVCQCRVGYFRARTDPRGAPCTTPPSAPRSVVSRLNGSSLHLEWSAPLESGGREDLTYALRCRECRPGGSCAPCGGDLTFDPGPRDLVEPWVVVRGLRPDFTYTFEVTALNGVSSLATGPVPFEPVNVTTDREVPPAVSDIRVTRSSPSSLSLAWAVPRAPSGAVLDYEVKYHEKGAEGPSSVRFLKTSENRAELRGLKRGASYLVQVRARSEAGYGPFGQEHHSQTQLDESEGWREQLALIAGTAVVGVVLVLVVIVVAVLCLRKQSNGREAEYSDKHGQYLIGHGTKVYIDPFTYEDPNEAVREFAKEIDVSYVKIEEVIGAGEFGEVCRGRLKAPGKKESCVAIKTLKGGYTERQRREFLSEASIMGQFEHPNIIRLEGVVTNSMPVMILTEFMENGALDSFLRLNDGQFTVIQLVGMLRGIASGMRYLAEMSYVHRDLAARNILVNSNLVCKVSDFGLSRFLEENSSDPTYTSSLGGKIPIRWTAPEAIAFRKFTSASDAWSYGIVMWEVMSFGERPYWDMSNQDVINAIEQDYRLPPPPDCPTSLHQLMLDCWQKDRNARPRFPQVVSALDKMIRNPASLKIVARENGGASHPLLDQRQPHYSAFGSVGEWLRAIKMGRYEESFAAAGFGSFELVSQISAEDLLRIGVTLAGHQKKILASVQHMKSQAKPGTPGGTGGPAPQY
# [5] = target: T3, Ephrin type-B receptor 4 (Homo sapiens); settings: at 1 µM
# [6] = target: Receptor tyrosine-protein kinase erbB-2 (Homo sapiens) (UniProt P04626); settings: at 0.1 µM
# [7] = target: Receptor tyrosine-protein kinase erbB-2 (Homo sapiens) (UniProt P04626); settings: at 1 µM
# [8] = target: Receptor tyrosine-protein kinase erbB-4 (Homo sapiens) (UniProt Q15303); settings: at 0.1 µM
# [9] = target: Receptor tyrosine-protein kinase erbB-4 (Homo sapiens) (UniProt Q15303); settings: at 1 µM
# [10] = target: Tyrosine-protein kinase Fer (Homo sapiens) (UniProt P16591); settings: at 0.1 µM
# [11] = target: Tyrosine-protein kinase Fer (Homo sapiens) (UniProt P16591); settings: at 1 µM
# [12] = target: Tyrosine-protein kinase Fes/Fps (Homo sapiens) (UniProt P07332); settings: at 0.1 µM
# [13] = target: Tyrosine-protein kinase Fes/Fps (Homo sapiens) (UniProt P07332); settings: at 1 µM
# [14] = target: Fibroblast growth factor receptor 1 (Homo sapiens) (UniProt P11362); settings: at 0.1 µM
# [15] = target: Fibroblast growth factor receptor 1 (Homo sapiens) (UniProt P11362); settings: at 1 µM
# [16] = target: Fibroblast growth factor receptor 2 (Homo sapiens) (UniProt P21802); settings: at 0.1 µM
# [17] = target: Fibroblast growth factor receptor 2 (Homo sapiens) (UniProt P21802); settings: at 1 µM
# [18] = target: Fibroblast growth factor receptor 3 (Homo sapiens) (UniProt P22607); settings: at 0.1 µM
# [19] = target: Fibroblast growth factor receptor 3 (Homo sapiens) (UniProt P22607); settings: at 1 µM
# [20] = target: Fibroblast growth factor receptor 4 (Homo sapiens) (UniProt P22455); settings: at 0.1 µM;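 note: values are mean percent inhibition of FGFR4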
# Fibroblast growth factor receptor 4 (Homo sapiens), sequence (P22455 22-802 limits assumed): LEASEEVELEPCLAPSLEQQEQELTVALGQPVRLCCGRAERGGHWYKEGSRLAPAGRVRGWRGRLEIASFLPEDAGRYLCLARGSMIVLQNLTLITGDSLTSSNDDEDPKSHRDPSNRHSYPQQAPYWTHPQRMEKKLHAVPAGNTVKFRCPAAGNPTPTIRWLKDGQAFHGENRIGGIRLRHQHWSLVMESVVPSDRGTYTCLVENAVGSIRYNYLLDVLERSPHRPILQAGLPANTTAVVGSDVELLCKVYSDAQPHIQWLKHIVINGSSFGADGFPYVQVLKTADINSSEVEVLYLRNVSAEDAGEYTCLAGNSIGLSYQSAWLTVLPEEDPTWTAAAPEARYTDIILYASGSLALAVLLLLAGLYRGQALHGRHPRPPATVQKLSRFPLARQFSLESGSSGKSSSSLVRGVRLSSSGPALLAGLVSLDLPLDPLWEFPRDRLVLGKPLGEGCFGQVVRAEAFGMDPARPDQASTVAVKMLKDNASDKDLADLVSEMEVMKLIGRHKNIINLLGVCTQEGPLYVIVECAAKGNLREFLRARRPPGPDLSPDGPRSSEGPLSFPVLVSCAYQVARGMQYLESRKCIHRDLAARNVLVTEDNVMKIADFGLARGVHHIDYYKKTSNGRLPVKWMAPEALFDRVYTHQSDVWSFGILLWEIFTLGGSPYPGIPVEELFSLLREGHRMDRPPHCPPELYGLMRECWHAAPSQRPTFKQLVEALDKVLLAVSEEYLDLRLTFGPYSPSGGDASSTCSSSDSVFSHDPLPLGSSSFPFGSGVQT
# Fibroblast growth factor receptor 2 (Homo sapiens), sequence (P21802 22-821 limits assumed): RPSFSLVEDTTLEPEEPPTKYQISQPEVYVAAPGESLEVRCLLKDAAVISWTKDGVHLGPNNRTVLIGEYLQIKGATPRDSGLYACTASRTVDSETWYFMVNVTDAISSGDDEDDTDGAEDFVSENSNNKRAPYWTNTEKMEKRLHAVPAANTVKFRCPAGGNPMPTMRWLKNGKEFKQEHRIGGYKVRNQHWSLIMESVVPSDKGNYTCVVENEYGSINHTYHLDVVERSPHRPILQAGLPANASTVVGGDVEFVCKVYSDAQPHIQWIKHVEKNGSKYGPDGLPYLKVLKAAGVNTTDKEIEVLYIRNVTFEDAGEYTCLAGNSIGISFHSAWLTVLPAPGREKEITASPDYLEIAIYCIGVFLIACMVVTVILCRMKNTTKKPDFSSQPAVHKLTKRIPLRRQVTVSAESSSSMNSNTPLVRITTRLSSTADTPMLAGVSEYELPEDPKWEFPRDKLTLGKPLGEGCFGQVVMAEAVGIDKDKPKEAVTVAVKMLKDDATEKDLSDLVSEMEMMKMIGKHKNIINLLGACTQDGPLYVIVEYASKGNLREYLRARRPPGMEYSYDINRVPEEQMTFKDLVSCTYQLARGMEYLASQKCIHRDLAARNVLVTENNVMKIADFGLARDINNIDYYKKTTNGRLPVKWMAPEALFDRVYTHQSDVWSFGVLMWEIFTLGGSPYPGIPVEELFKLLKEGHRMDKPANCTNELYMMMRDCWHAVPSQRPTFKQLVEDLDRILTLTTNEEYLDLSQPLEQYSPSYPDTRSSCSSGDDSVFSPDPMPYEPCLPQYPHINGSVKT
# Tyrosine-protein kinase Fer (Homo sapiens), sequence (P16591 whole entry, looked up): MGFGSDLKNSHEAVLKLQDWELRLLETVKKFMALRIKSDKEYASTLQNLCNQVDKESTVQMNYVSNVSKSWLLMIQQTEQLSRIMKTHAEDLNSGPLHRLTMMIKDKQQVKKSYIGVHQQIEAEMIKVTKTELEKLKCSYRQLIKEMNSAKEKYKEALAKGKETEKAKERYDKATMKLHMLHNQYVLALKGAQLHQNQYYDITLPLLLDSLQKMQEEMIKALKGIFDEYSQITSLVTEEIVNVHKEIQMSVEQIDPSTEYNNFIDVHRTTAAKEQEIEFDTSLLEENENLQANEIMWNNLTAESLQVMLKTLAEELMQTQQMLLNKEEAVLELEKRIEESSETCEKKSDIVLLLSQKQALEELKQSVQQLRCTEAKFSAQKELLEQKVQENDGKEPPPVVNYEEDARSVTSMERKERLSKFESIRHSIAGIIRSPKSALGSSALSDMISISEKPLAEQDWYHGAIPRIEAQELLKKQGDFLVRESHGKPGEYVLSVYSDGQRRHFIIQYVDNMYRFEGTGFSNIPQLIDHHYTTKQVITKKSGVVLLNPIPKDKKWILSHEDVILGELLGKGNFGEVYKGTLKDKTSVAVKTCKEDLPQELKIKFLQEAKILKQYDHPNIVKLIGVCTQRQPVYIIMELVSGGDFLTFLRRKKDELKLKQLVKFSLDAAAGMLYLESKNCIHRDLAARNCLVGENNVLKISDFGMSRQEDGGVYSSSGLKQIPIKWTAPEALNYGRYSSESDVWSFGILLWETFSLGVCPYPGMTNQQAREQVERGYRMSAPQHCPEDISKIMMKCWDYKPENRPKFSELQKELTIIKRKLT
# Receptor tyrosine-protein kinase erbB-4 (Homo sapiens), sequence (Q15303 whole entry): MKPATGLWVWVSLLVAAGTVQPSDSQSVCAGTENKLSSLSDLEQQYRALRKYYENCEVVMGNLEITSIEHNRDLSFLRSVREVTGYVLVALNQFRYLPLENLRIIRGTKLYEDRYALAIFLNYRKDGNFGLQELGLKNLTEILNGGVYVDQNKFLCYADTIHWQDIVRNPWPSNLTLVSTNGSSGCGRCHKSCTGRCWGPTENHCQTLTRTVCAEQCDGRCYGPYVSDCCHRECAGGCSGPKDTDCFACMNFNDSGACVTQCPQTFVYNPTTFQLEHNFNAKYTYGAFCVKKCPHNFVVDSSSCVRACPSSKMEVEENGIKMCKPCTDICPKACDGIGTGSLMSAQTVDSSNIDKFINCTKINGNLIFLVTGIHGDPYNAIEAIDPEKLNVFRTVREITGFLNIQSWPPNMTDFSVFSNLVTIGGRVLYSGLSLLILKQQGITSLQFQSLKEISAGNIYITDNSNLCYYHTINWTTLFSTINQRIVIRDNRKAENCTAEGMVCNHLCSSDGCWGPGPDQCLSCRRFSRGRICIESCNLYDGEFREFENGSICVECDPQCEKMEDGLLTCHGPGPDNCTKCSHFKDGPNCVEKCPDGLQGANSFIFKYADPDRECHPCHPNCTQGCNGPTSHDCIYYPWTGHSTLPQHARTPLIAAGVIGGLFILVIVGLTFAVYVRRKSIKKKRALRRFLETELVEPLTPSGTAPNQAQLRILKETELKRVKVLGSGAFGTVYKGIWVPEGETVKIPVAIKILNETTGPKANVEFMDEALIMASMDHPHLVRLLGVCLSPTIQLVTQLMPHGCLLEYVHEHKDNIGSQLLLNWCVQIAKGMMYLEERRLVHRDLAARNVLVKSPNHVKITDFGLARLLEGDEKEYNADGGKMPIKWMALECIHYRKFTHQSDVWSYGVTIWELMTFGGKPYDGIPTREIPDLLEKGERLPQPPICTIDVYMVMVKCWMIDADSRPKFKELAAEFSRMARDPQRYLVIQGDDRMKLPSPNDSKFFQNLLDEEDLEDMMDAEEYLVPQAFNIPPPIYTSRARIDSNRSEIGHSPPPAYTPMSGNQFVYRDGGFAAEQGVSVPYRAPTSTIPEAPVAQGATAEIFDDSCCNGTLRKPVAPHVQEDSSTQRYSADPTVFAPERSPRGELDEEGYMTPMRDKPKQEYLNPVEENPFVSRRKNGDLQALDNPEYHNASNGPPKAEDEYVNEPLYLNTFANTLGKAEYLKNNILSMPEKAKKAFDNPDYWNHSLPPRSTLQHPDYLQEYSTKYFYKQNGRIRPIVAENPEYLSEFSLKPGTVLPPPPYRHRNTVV
# Tyrosine-protein kinase Fes/Fps (Homo sapiens), sequence (P07332 whole entry): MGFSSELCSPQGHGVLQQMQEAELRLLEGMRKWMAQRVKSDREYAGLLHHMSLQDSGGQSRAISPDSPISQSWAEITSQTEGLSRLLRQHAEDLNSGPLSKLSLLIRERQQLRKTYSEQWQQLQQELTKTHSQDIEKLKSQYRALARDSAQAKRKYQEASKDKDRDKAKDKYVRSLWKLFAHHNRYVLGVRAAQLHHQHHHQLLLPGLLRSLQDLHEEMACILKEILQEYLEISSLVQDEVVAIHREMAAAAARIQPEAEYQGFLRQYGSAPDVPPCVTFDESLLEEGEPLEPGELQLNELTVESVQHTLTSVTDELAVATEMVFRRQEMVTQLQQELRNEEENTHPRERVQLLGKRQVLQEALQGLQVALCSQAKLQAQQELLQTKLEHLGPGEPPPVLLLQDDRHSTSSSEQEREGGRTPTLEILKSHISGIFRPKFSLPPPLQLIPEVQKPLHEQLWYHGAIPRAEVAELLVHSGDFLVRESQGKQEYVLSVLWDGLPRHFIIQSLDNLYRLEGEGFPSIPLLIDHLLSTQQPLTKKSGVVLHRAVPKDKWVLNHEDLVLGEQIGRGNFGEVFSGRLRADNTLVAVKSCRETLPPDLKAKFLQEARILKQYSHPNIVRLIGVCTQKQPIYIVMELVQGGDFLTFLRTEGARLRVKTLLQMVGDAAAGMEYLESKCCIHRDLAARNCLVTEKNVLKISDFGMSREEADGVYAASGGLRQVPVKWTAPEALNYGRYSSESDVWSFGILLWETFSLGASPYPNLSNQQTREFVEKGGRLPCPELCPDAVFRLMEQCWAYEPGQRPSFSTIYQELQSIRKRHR
SMILES,inhibition [1] [%],inhibition [2] [%],inhibition [3] [%],inhibition [4] [%],inhibition [5] [%],inhibition [6] [%],inhibition [7] [%],inhibition [8] [%],inhibition [9] [%],inhibition [10] [%],inhibition [11] [%],inhibition [12] [%],inhibition [13] [%],inhibition [14] [%],inhibition [15] [%],inhibition [16] [%],inhibition [17] [%],inhibition [18] [%],inhibition [19] [%],inhibition [20] [%]
FC(F)(F)c1cccc(-c2nn3ncccc3c2-c2ccnc(Nc3ccc4c(c3)OCCO4)n2)c1,18.1,5.94,3,2.8,21.3,1.37,11.4,48.3,81.5,0.32,10.8,1.96,3.62,2.8,5.15,1.92,9.05,4.74,7.93,0.03
Nc1nc(-c2cccc(Cl)c2)c(-c2ccc3ncccc3n2)s1,15.5,5.95,5.53,2.58,3.57,2.61,5.7,,28.1,4.91,3.32,3.08,4.47,3.71,7.27,5.51,7.42,4.38,8.26,-1.18
O=S(=O)(CCNCc1ccc(-c2ccc3ncnc(Nc4ccc(OCc5cccc(F)c5)c(Cl)c4)c3c2)o1)c1ccccc1,13,4.95,4.03,0.96,2.99,43.9,60.5,36.4,89,3.86,4.93,4.42,4.26,3.65,8.42,7.23,11.6,7.36,6.93,-5.68
COc1ccc(-c2nn3ncccc3c2-c2ccnc(Nc3ccc4c(c3)OCCO4)n2)cc1,35,1.77,6.41,-0.35,15.6,0.95,17.2,55.9,108,1.56,11.8,4.35,7.51,-2.89,11.2,3.13,22.1,3.94,12.6,1.59
CC1=C(C(=O)Nc2cc(Cl)c3[nH]ncc3c2)C(c2ccc(C(F)(F)F)cc2)CC(=O)N1 (centres undefined),6.01,5.62,2.94,-1.21,0.29,2.74,1.78,11.9,31.2,4.27,3.32,2.07,2.33,-0.25,2.9,3.38,3.56,9.2,3.77,2.42
CS(=O)(=O)CCNCc1ccc(-c2ccc3ncnc(Nc4ccc(OCc5ccccc5)c(C(F)(F)F)c4)c3c2)o1,5.29,2.9,3.77,3.21,3.55,-0.56,10.4,9.71,33.4,4.03,1.94,3.29,3.27,1.07,5.49,3.74,6.37,4.77,5.71,2.52
Clc1ccc(-c2nn3ncccc3c2-c2ccnc(Nc3ccccc3)n2)cc1,55.4,4.87,5.92,6.02,37.2,-4.83,6.14,27.9,69.5,1.86,4.34,0.87,1.62,-0.82,7.85,0.58,10.3,4.85,6,1.52
